Pf growth 96h: P. falciparum growth inhibition at 96 hours; P. falciparum luciferase reporter growth, 96 h; Potency, µM (series often up to 28.7 µM), for the others: at the highest dose activity change, negative = inhibition, actives largely listed as inhibitors; 6.9% of 320,000 active; note: potency is the fitted concentration of half-maximal effect; % is set by controls: 0 for no effect and ±100 for the full control effect
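Readout is luminescence from an integrated firefly luciferase in P. falciparum. Red cells, 2% hematocrit and 0.05% parasitemia final, were cultured with compound through two parasite generations (96 hours) at 37 C, 5% CO2.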
HCMV antiviral: blocks human cytomegalovirus replication | activity change, negative = inhibition, % at 57.5 µM | HFF cells, HCMV-luciferase reporter, 72 h; stronger effect = lower value | 4.5% of 410,000 active; in the data active = activity change below about -60%; inconclusive = no clear call, values can overlap the other calls; inactive = above about -39%; note: % is set by controls: 0 for no effect and ±100 for the full control effect
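HFF cells seeded 16 h at 37C, treated with compounds, infected with luciferase-reporter HCMV at MOI 1 PFU/cell; luciferase read at 72 h post infection, normalized to buffer-only and Salinomycin controls.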
Pf growth 48h: inhibits P. falciparum growth in the first generation, 48 h; 5.9% of 310,000 active; Potency, µM (series often up to 28.7 µM), for the others: at the top dose activity change, negative = inhibition, most hits filed as inhibitors; AID 504832; P. falciparum luciferase growth in erythrocytes, 48 h; note: potency is the fitted concentration of half-maximal effect; % is set by controls: 0 for no effect and ±100 for the full control effect
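Parasite viability was followed by luminescence of a genomically integrated firefly luciferase. Cultures held 0.1% parasitemia at 2% hematocrit (final), incubated under 5% CO2 at 37 C.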
SARS PLpro yeast: blocks SARS-CoV papain-like protease in a yeast assay; S. cerevisiae expressing SARS-CoV PLpro, growth rescue; Potency, µM (series often up to 32.9 µM), for the others: at the top dose activity, positive = growth rescue, hits mostly activators; 0.19% of 330,000 active; calls by dose curve; note: potency is the fitted concentration of half-maximal effect; 0% is about no effect; nearly all actives have a fitted effect of over 55% in size
Sm TGR block: blocks Schistosoma mansoni thioredoxin glutathione reductase; Q962Y6; purified TGR, DTNB reduction, TNB absorbance 405 nm; Potency, µM (highest dose often 114 µM), for the others: at the highest dose activity change, negative = inhibition, usual class: inhibitors; 3% of 360,000 active; AID 485364; note: potency is the fitted concentration of half-maximal effect; % is set by controls: 0 for no effect and ±100 for the full control effect; nearly all actives have a fitted effect of over 60% in size
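Kinetic colorimetric format: TGR-catalysed, NADPH-driven DTNB reduction monitored via TNB absorbance. Enzyme dispensed at 20 nM; compound exposure 15 min at room temperature before reaction start.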
HCV inh: inhibitors of hepatitis C virus infection; 3.4% of 340,000 active; Huh7.5.1 HCVcc-Cre infection, luciferase reporter, 44 h; Potency, µM (top dose mostly 41.8 µM), inactives show top-dose activity change, negative = inhibition, most hits filed as inhibitors; note: potency is the fitted concentration of half-maximal effect; % is set by controls: 0 for no effect and ±100 for the full control effect
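Compounds are dispensed onto cells plated 4 h earlier at 1,000 per well, with HCVcc-Cre virus (about 0.5 moi) added next. Following 44 h of culture, luminescent signal is measured for 15 sec after 15 min with substrate at room temperature.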
* hit, by the source's call; u = inconclusive; x = no result given. Compounds with a hit are over-represented: about 15% of the library has one in this group of screens. Unless noted, calls come from the whole dose curve; as a rule, active = well fitted curve in the direction sought with a large enough effect; inconclusive = small, poorly fitted or top-dose-only effect, or another doubt; inactive = no such curve, though single readings can be large; an effect the other way counts as inactive or inconclusive.

SMILES	Pf growth 96h	HCMV antiviral	Pf growth 48h	SARS PLpro yeast	Sm TGR block	HCV inh
Cc1cccc(/C=N/NC(=O)c2ccncc2)n1	97.0%	6.1	-1.4%	14.6%	12.3%	3.6%
COc1ccccc1NC(=O)Cc1csc(NC(=S)Nc2ccccc2)n1	59.2%	-6.4	-7.4%	5.5%	u	12.6µM*
Cc1cc(-c2ccccc2)nc(N(C)NC(=O)c2cccc(C(F)(F)F)c2)c1S(C)(=O)=O	3.7µM*	10.7	x	-0.8%	0.7%	-3.7%
CCN(CC(=O)Nc1c(F)cccc1F)C(=O)c1cccn1C	x	15.9	x	x	x	x
CC(=O)Nc1c([N+](=O)[O-])cc2[nH]c(=O)[nH]c2c1[N+](=O)[O-]	-2.7%	-11.7	-12.9%	-0.6%	50.1µM*	12.2%
COc1ccc(-c2cc(-c3nnc(-c4ccncc4)o3)c3ccccc3n2)cc1	9.28µM*	9.6	u	1.2%	7.9%	0.0%
COc1ccc(-c2cc3nc(C4CCN(C(=O)OC(C)(C)C)CC4)c(C(=O)O)cn3n2)cc1	15.8%	23.0	1.31µM*	8.7%	0.0%	23.7%
Nc1c(N(Cc2ccccc2)C(=O)COc2ccc(F)cc2)c(=O)[nH]c(=O)n1Cc1ccccc1	14.7%	5.3	-23.1%	2.5%	-2.2%	x
Cn1c(NCCCO)nc2c1c(=O)n(Cc1ccccc1F)c(=O)n2C	-13.6%	5.2	-8.6%	5.9%	6.1%	21.3%
O=C(/C=C/c1cn(CC(O)CN2CCCCC2)c2ccccc12)c1ccccc1 (stereo not given)	u	-84.5*	13.1µM*	0.7%	1.7%	u
COC(=O)C1=C(C(=O)OC)[C@@H]2N(C)c3ccccc3[C@@]23C[C@@H](C(=O)OC)N(C(=O)c2cc(C)oc2C)C3=N1	u	x	u	2.8%	1.2%	17.1%
CC1CCN(CCC(=O)Nc2ccc(Br)cc2)CC1	x	-67.9*	x	x	x	u
COc1cc(NC(=O)c2ccnnc2)cc(C(=O)Nc2cccc(C(F)(F)F)c2)c1	4.15µM*	11.3	9.28µM*	-0.2%	-2.9%	u
CNC(=S)NNC(=O)c1cc(-c2cccnc2)nc2ccccc12	u	14.6	4.7%	11.7%	u	-1.8%
COc1cccc(OC(=O)CSc2nnc(-c3cccs3)o2)c1	x	31.0	x	x	-2.3%	x
CCC(C(=O)O)n1nnc(-c2ccc(OCc3ccccc3)c(OC)c2)n1 (stereo not given)	4.65µM*	-1.5	0.9%	9.2%	3.4%	x
O=C(Nc1ccccc1)c1cccc(S(=O)(=O)N2CCCCC2)c1	u	u	1.1%	-2.7%	35.5%	2.7%
Cc1ccc(S(=O)(=O)NCc2ccc(C(=O)N3CCN(c4ccc([N+](=O)[O-])cc4)CC3)cc2)cc1	-6.0%	-98.3*	u	28.6%	2.3%	3.98µM*
CC(=O)Nc1ccccc1O	10.1%	-33.0	4.3%	1.9%	4.7%	20.4%
O=[N+]([O-])c1ccc(N=Nc2ccc(O)cc2O)cc1	0.329µM*	-99.4*	x	-29.7%	-3.3%	u
CCOC(=O)C(Cc1ccccc1)C(=O)c1ccco1 (stereo not given)	14.4%	-0.3	u	0.2%	-31.4%	5.4%
CCC(C)C(=O)Nc1ccc(S(=O)(=O)N2CCCC2)cc1 (stereo not given)	-7.8%	0.7	28.3%	-1.5%	9.3%	5.8%
CCC(=O)N(C)C[C@@H]1Oc2ncc(Br)cc2C(=O)N([C@@H](C)CO)C[C@H]1C	x	3.2	x	x	x	x
Cc1cc(Nc2nnnn2-c2ccccc2)n(-c2ccccc2)n1	9.28µM*	-19.7	32.2%	3.8%	-3.5%	4.2%
NC(=O)NC(=O)C(c1ccccc1)N1CCN(S(=O)(=O)Cc2ccccc2)CC1 (stereo not given)	7.1%	-87.6*	-4.1%	-0.8%	-2.2%	20.6%
Cc1nn(Cc2ccccc2Cl)c2sc(C(=O)NCc3ccc4c(c3)OCO4)cc12	11.7µM*	7.0	x	1.0%	4.3%	u
Cc1ccc(N2C(=O)c3ccc(C(=O)N4CCN(c5ccc(C)c(C)c5)CC4)cc3C2=O)cc1	49.5%	-70.4*	9.8%	-1.0%	-3.6%	19.2%
